Measured values: PubChem BioAssay (EPA / NIEHS)
Active and inactive are the calls of the source. How the source made its calls: active means hit-call score of the fitted dose curve at least 0.9, where 1 is the maximum; inactive means score below 0.9.

Assays:
Settings in all cases: primary human HUVEC with PBMC; actives raise or lower the signal
[1] = read-out: Macrophage colony-stimulating factor (MCSF), CSF1 (gene 1435); assay: BSK_LPS_MCSF: BioMAP Diversity Plus: LPS Assay for Macrophage colony-stimulating factor (MCSF) Biomarker Activity (AID 2283083)
How it was run: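 HUVEC–PBMC co-culture, M-CSF measured by ELISA 24 h after chemical dosing. Fitted in both directions relative to DMSO as negative control; overt cytotoxicity assessed by SRB total-protein staining in parallel cultures.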

[2] = read-out: Tissue Factor, F3 (gene 2152); assay: BSK_LPS_TissueFactor: BioMAP Diversity Plus: LPS Assay for Tissue Factor Biomarker Activity (AID 2283084)
How it was run: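 Human umbilical vein endothelial cells co-cultured with PBMC were dosed with compound. Cell-surface CD142 was measured by ELISA 24 h later. Activity was fitted bidirectionally against DMSO, with SRB total-protein staining in parallel cultures for cytotoxicity.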

[3] = read-out: Tumor necrosis factor (Homo sapiens) (UniProt P01375); assay: BSK_LPS_TNFa: BioMAP Diversity Plus: LPS Assay for Tumour Necrosis Factor alpha (TNFa) Biomarker Activity (AID 2283085);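 on AC50: TNFa protein level quantified by ELISA in the co-culture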
How it was run: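 Cells (umbilical vein endothelium plus peripheral blood mononuclear cells) were dosed with chemical, incubated 24 h, then TNFa was quantified by ELISA; values derive from bidirectional fitting with DMSO as baseline.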

[4] = read-out: CD38, CD38 (gene 952); assay: BSK_SAg_CD38: BioMAP Diversity Plus: SAg Assay for CD38 Biomarker Activity (AID 2283087)
How it was run: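 CD38 quantified by ELISA (fluorescence) in a superantigen-activated endothelial cell–PBMC co-culture at 24 h post-dose. Activity fitted in both directions relative to DMSO; parallel SRB and Alamar Blue cytotoxicity read-outs.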

[5] = read-out: CD69, CD69 (gene 969); assay: BSK_SAg_CD69: BioMAP Diversity Plus: SAg Assay for CD69 Biomarker Activity (AID 2283089);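 on AC50: cell surface CD69 protein quantified by ELISA with fluorescence detection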
How it was run: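 HUVEC co-cultured with PBMC were dosed with chemical, and CD69 was measured by ELISA with fluorescence read-out 24 h later. Bidirectional curve fitting used DMSO as negative control and activity baseline.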

[6] = read-out: Monocyte Chemoattractant Protein-1 (MCP1), CCL2 (gene 6347); assay: BSK_SAg_MCP1: BioMAP Diversity Plus: SAg Assay for Monocyte Chemoattractant Protein-1 (MCP1) Biomarker Activity (AID 2283090)
How it was run: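 Values derive from bidirectional fitting of ELISA-measured MCP1 against DMSO controls. Readings were taken 24 h after dosing human vascular endothelial cells co-cultured with peripheral blood mononuclear cells under superantigen stimulation.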

[7] = read-out: E-selectin (Homo sapiens) (UniProt P16581); assay: BSK_SAg_Eselectin: BioMAP Diversity Plus: SAg Assay for Eselectin Biomarker Activity (AID 2283091)
How it was run: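 Human umbilical vein endothelial cells co-cultured with peripheral blood mononuclear cells, SAg system. E-selectin is measured by ELISA 24 h after dosing and fitted bidirectionally against DMSO. Cytotoxicity is checked by SRB staining of parallel cultures.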

[8] = read-out: Monokine induced gamma interferon (MIG), CXCL9 (gene 4283); assay: BSK_SAg_MIG: BioMAP Diversity Plus: SAg Assay for Monokine induced gamma interferon (MIG) Biomarker Activity (AID 2283092)
How it was run: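 HUVEC plus human PBMC co-culture, chemicals dosed and MIG (CXCL9) quantified by ELISA at 24 h. Bidirectional curve fitting against DMSO as negative control and baseline, so both gain and loss of signal count as activity.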

[9] = read-out: Vascular cell adhesion molecule 1 (VCAM1), VCAM1 (gene 7412); assay: BSK_LPS_VCAM1: BioMAP Diversity Plus: LPS Assay for Vascular cell adhesion molecule 1 (VCAM1) Biomarker Activity (AID 2283086)
How it was run: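 Cells are dosed in an LPS-stimulated endothelial/mononuclear co-culture and, after 24 h, VCAM-1 is quantified by ELISA. Activity in either direction is fitted relative to the DMSO negative control.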

[10] = read-out: CD40, CD40 (gene 958); assay: BSK_SAg_CD40: BioMAP Diversity Plus: SAg Assay for CD40 Biomarker Activity (AID 2283088)
How it was run: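 HUVEC plus PBMC co-culture, superantigen-activated, with CD40 read by ELISA 24 h after dosing. Curves fitted in both directions against DMSO. Overt cytotoxicity checked by parallel SRB total-protein staining.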

Measured: AC50

Sequence of Tumor necrosis factor (Homo sapiens) (P01375 whole entry, looked up): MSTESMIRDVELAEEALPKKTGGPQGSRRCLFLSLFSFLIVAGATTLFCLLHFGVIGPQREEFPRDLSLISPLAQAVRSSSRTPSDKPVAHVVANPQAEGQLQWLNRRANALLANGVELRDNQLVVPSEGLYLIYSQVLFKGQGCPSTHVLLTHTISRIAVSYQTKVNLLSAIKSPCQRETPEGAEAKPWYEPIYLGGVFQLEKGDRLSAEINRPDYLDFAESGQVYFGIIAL
Sequence of E-selectin (Homo sapiens) (P16581 whole entry, looked up): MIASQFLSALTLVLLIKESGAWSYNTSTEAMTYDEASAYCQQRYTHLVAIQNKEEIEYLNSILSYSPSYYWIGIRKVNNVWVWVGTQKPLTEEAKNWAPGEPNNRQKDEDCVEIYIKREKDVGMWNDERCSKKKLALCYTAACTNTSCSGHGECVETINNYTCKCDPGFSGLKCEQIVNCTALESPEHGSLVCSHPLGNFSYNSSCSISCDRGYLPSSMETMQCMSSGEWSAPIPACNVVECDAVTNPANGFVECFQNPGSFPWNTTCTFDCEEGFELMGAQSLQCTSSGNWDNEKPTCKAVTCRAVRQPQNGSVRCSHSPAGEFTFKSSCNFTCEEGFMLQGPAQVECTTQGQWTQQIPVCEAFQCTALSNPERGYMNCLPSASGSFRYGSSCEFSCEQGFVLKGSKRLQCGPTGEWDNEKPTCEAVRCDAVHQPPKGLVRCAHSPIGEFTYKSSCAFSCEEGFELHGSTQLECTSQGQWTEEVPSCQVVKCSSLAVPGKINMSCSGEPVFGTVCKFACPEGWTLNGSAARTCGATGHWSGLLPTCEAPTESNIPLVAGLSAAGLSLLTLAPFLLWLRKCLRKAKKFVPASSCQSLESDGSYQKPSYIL

CC(COCC(C)OC(=O)c1ccccc1)OC(=O)c1ccccc1 (stereo unspecified)
not listed: [9] | [10]
inactive: all other assays above

CCCCC(CC)CO (stereo unspecified)
not listed: [3]
inactive: all other assays above

CCOCCOCCO
not listed: [9] | [10]
inactive: all other assays above

Cc1cn([C@H]2C=C[C@@H](CO)O2)c(=O)[nH]c1=O
not listed: [9] | [10]
inactive: all other assays above

Nc1nc(Cl)nc2c1ncn2[C@H]1C[C@H](O)[C@@H](CO)O1
inactive: [4] | [8]
active: [1] 1.08 µM | [2] 3.37 µM | [3] 5.4 µM | [5] 4.31 µM | [6] 3.09 µM | [7] 9.32 µM

O=C(N[C@@H](c1ccccc1)[C@@H]1CCCCN1)c1cccc(C(F)(F)F)c1Cl
inactive: [1] | [2] | [3] | [8]
active: [4] 20 µM | [5] 20 µM | [6] 23.4 µM | [7] 12.3 µM

C=CCCCCCCCCCCCC
not listed: [9] | [10]
inactive: all other assays above

O=C(O)CN(CC(=O)O)CC(=O)O
not listed: [3]
inactive: all other assays above

O=C1NC(=O)C(c2ccccc2)(c2ccccc2)N1
not listed: [9] | [10]
inactive: all other assays above

CCCCc1nc2cccnc2n1Cc1ccc(-c2ccccc2-c2nnn[nH]2)cc1
not listed: [9]
inactive: all other assays above

CC(=O)O
not listed: [3]
inactive: all other assays above

CCc1cc(C2=C(C(=O)O)N(c3ccccc3C(F)(F)F)S(=O)(=O)c3ccccc32)cc2c1OCO2
active: [4] 19.8 µM | [5] 11.1 µM
not listed: [9] | [10]
inactive: all other assays above

CCc1nc(N)nc(N)c1-c1ccc(Cl)cc1
not listed: [3]
inactive: all other assays above

O=NO
not listed: [9]
inactive: all other assays above

CCCC[C@H]1CN(CC2CCOCC2)C(=O)OC12CCN(C1(C)CCN(C(=O)c3c(C)ncnc3C)CC1)CC2
not listed: [9] | [10]
inactive: all other assays above

Cc1c(C)c2c(c(C)c1O)CCC(C)(COc1ccc(CC3SC(=O)NC3=O)cc1)O2 (stereo unspecified)
active: [1] 31.6 µM | [2] 34.8 µM | [9] 30.5 µM | [4] 24.9 µM | [10] 14.9 µM | [5] 21.5 µM | [6] 32.6 µM | [7] 31.9 µM | [8] 31.6 µM

c1ccc2occc2c1
not listed: [3]
inactive: all other assays above

Cc1cc(Cc2ccc(N)c(C)c2)ccc1N
active: [7] 5.1 µM
not listed: [1]
inactive: all other assays above

Cc1occc(=O)c1O
not listed: [3] | [9]
inactive: all other assays above

O=C(O)c1[nH]n(-c2ccc(S(=O)(=O)O)cc2)c(=O)c1N=Nc1ccc(S(=O)(=O)O)cc1
not listed: [3] | [9] | [10]
inactive: all other assays above

C#CC(O)C(CC)CCCC (stereo unspecified)
not listed: [3] | [9]
inactive: all other assays above

Cc1ccc(-c2cc(C(F)(F)F)nn2-c2ccc(S(N)(=O)=O)cc2)cc1
active: [1] 29.7 µM | [2] 30.7 µM | [9] 31.7 µM | [4] 30.2 µM | [5] 26.9 µM | [6] 30.5 µM | [7] 29.4 µM | [8] 34.6 µM

CC(C)c1cccc(C(C)C)c1
not listed: [3] | [9] | [10]
inactive: all other assays above
